The supplement of paper PMC11417369
± gives the standard deviation of the averaged measurements. Whole data set: some 25,000 sequences, median “ln(normalized median fluorescence intensity)” near 8.6, cut for the highest 2% near 10. The sample as a whole holds a higher share of the highest values than the screen did.

System: PfAP2-EXP AP2 domain (GST-tagged)
Test: gcPBM binding intensity (ln(normalized median fluorescence intensity)); higher = stronger DNA binding
Summary of the method: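 Using an Agilent 4 × 180k array, primer-extended double-stranded 36-bp intergenic genomic probes and negative controls were exposed for 1 h to GST-fused P. falciparum DNA-binding domains expressed in E. coli. Binding was carried out in 1× PBS with 1% milk, 0.2 mg/ml BSA, 0.5% salmon testes DNA and 0.03% Triton X-100, and protein was detected with Alexa488 anti-GST antibody and a 488 nm scan. Binding intensity is the highest Masliner-normalised natural-log median intensity across replicate spots of either probe orientation.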

Sequence	gcPBM binding intensity (ln)
TATATTTTTTAAACCACACACAATATAGAGTATAAT [CACACA_site4510]	8.66 ± 0.47
TATATATAAATATTCAGTACATAGTGCTATTAAGTG [XGTACX_site1979]	8.605 ± 0.064
ATATCCTACTTCTAGTGTACATATATGGACTGATGA [XGTACX_site3683]	8.87 ± 0.35
AAAAAAAAAAAAAATACACACATATATAAATAAATA [CACACA_site6459]	8.31 ± 0.45
CTGTATTCATAATTCACACAAATGGTTTATATGAAT [CACACA_site4315]	8.5 ± 0.31
ATGATGTGCAAGAGTAGTACACAATTTTGGGTTTAT [XGTACX_site501]	8.76 ± 0.39
TATTTTAAAAAAAAAAGTACACATAATATATATAAC [XGTACX_site5416]	8.64 ± 0.26
ATATATATAATAAGTGGTACAAGTTATTCATTAAAT [XGTACX_site7063]	8.64 ± 0.3
AATGATACACATATATGTACATATATATATATATAT [XGTACX_site5391]	10 ± 0.58
AATGTGCTCGCTATTACACACTCATTGGGATAAACT [CACACA_site7043]	8.56 ± 0.4
TTGTTCTTTCAAATTATACACACCAAAAAAAAAAAA [CACACA_site3070]	8.53 ± 0.4
TTTTTTTTTTTTTAAACATGCAAAATATATAATTTT [TGCATGCA_site633]	8.46 ± 0.36
ATACATATATAAATACGTACATATATAATTATATAT [XGTACX_site8178]	8.55 ± 0.3
TGTATTTTTAACATATGTACGAATAGCACGTGTTAT [XGTACX_site3640]	8.89 ± 0.44
ATTTTTTTTCTTTTTTTTTTACATTTTTTTCTTTTT [CACACA_negctrl_site1289]	8.51 ± 0.45
GGTTGTATAAGTTTTTGTACATATATATATATATAT [XGTACX_site7487]	10.2 ± 0.49
TTATACTAAATGAACACACACACATATATATATATA [CACACA_site99]	10 ± 0.5
AGTAGTCTGGAGAAGAGTACACAGTATCTGGTAGCT [XGTACX_site2042]	8.48 ± 0.47
TTTCGTAACTATTTGTGTACATATATATATATATAT [XGTACX_site2920]	10.3 ± 0.29
ATTCTAAATAAATGTACACACAAAAATAAATGTATA [CACACA_site1732]	8.61 ± 0.31
AAAAAAATCACATAAAATACTTTATTTTATATTATA [GTGCAC_negctrl_site372]	7.89 ± 0.36
TGATATTATATATATACACACATGTATGTATTTATA [CACACA_site4874]	8.32 ± 0.42

Sequence	gcPBM binding intensity (ln)
TATATATATATATTCACACATAAATATATGCACCCA [CACACA_site4263]	9.96 ± 0.2
CAAAATTGACATGACGCACACAAGTGTAGATATTTT [CACACA_site1250]	8.57 ± 0.4
AAAAATAAGATATATACACACATATAAATATAAATA [CACACA_site7396]	8.51 ± 0.38
AAAAAATGCGACATGTGTACACATATATATATATAT [XGTACX_site1679]	10.4 ± 0.11
AAATTTTAATTAGGAACACACATATATATATATATA [CACACA_site5673]	10.2 ± 0.24
TATATATTGCCCTTCACACACACACCCATATATATA [CACACA_site2493]	9.06 ± 0.42
ATATTTTTTTTCTACACACATACAAATATATATTAT [CACACA_site2359]	8.97 ± 0.46
AATAAACATAAATAAAAATTATAAAATATATATATG [CACACA_negctrl_site1709]	8.38 ± 0.32
TTATCATTTTAAATCACACACATATATATATATATA [CACACA_site2849]	10.1 ± 0.49
CATAAAAATGGATACACACACATAATATATTTATAT [CACACA_site7669]	8.61 ± 0.4
ATATAAATATAAACATGTACATATATATATATATAT [XGTACX_site2824]	10.3 ± 0.79
AAGGAATAATATAAAACACACACATAAATATAAATA [CACACA_site9115]	8.68 ± 0.26
CATAAACTTTTTAACACACACTTATATATATATATA [CACACA_site4747]	10.3 ± 0.23
TATATTAAGAAACACACACACATATATATATATATA [CACACA_site1609]	10.2 ± 0.3
ATTATACTTTCCATTCGTACATATATAAATAAATAA [XGTACX_site6245]	8.93 ± 0.35
ATTTTATTTTTTGAGTGTACTAGTTCAACAACTCCG [XGTACX_site8600]	8.72 ± 0.52
AACTTATTTAAATTCACACATATATAAAATACTTAT [CACACA_site4394]	8.38 ± 0.42
ATATATATATATATATGGTAAAGTAAAAGGAAATAC [XGTACX_negctrl_site45]	10.3 ± 0.3
ATTTGTTACGGACATGCATGCGAATCAGGGTATATA [TGCATGCA_site154]	10.1 ± 0.28
GTTATATTTAAAATAGTGCAATAAAAATAATAATAT	8.89 ± 0.2
ATATATTTACTTAATACACACAAAAAAAAAAAAAAA [CACACA_site3657]	8.21 ± 0.52
GTGTAATATATTTTTCGTACATATTATATATATATA [XGTACX_site1675]	9.8 ± 0.37

Sequence	gcPBM binding intensity (ln)
TATTAAAATATTTATACACACATAATTTTGATAAAT [CACACA_site4486]	8.19 ± 0.43
TATGTGAAATAAGGATGTACAATTTTGATTTCCCCA [XGTACX_site8389]	8.86 ± 0.52
GCATTGATCAAACATACACACATGGTTAATAAAAAT [CACACA_site2085]	8.72 ± 0.55
AAAAAAAAAAAATATATATATATATATATATATATA [CACACA_negctrl_site1606]	10.3 ± 0.21
TTTTATCGTTTTTTTTTTTTTTTTTTTTTTTTTTTT [CACACA_negctrl_site1309]	9.06 ± 0.092
TACAATTGTAAAGGCGCACACATATATATATATATA [CACACA_site1392]	10.3 ± 0.59
TGTTTTATTATTTATAGTACATAAAAAAATATTGTA [XGTACX_site8963]	8.25 ± 0.24
ATTCATCCAATAATGTGAATTATCATGATAAACTTA [TGCATGCA_negctrl_site406]	8.26 ± 0.43
ATAACATTCAAAAAATGTACAAACATATGAATAAAT [XGTACX_site7013]	8.62 ± 0.47
TTTTTCTTTTTTACAGTGCATAAATATATGTATTGT [GTGCAC_site9399]	8.61 ± 0.32
TGTGTATATTATATGTGTACATATCAATGTTTATAT [XGTACX_site1885]	8.61 ± 0.26
ACTAAAAGATATATAATTTCTTTCTTATTTATTTTT [CACACA_negctrl_site842]	8.1 ± 0.35
GAAACGTTTTTGAGTAGTACACACACAATAAGGATG [XGTACX_site6809]	9.02 ± 0.45
AGTTTATAGTGATATTGTACATATATATATATATAT [XGTACX_site572]	10.2 ± 0.66
GTAATACCCAAACACACACACATACCCATATATATA [CACACA_site5510]	8.88 ± 0.52
ATAAAAATGGTGTTAACACACACATATATATATATA [CACACA_site8089]	10.1 ± 0.38
TACATACATAAACACACACACACATATATATATATA [CACACA_site8953]	10.1 ± 0.35
ATTTAAAAAAAAACGGAATTTTTTTTTTTTTTAAAG [XGTACX_negctrl_site91]	8.06 ± 0.51
AAAAAAAAAAAATACACACACATATATATATATATA [CACACA_site2224]	10.2 ± 0.23
AAGATGGTAAAGAATTGTACGCGCATATATATATTT [XGTACX_site3904]	9.69 ± 0.42
AATACGAAGGATAAGAGTACTAATTAAATAAATGAA [XGTACX_site523]	8.96 ± 0.28
TATATTTGGTTTCATTCATTTTTATAGAAATCTCAA [CACACA_negctrl_site1412]	8.48 ± 0.47

Sequence	gcPBM binding intensity (ln)
TTCAAAATATATATTTGTACATATAGGATCTTTTTC [XGTACX_site4500]	8.41 ± 0.45
TTTTTTTTTCTTTCTTTCTTTTGTAAAAACCTCAAA [CACACA_negctrl_site723]	8.46 ± 0.37
TTTTTTTTTTGATGTTGTACATATATATTATATATA [XGTACX_site6377]	8.55 ± 0.41
AGTATATAAAATACTGTATCGATGGGGGAGGGCGCA [CACACA_negctrl_site1612]	9.97 ± 0.23
TTTAAAAAGTTATGAAGTACATATATATATATATAT [XGTACX_site2188]	10.2 ± 0.29
ATACACACATATATGTGTACATATACATATATATAT [XGTACX_site6744]	9.53 ± 0.32
AAAAATAAAGGGTGTGCACACAAAAATATATATATA [CACACA_site1727]	9.805 ± 0.078
TATATGCAAAATGTCACACATGTGATAAATACATAT [CACACA_site4302]	8.72 ± 0.36
ATATACATATATATATGTACTTATTTATTTATTTAT [XGTACX_site2532]	8.56 ± 0.26
TTGGTGATATTTTTCTCACACATTTACCAGAGATGT [CACACA_site4684]	8.44 ± 0.37
TGGAAAATTATTAACACACACATATAAATATATATA [CACACA_site46]	8.4 ± 0.45
AAAAAATACATCAAAAGAAACATATATATATATATA [GTGCAC_negctrl_site719]	10.2 ± 0.67
AAAAAAAAAAAATACGTGCACTATGATATATTATAT	8.95 ± 0.092
AAATTAATATAAATATGTACATAAATAATAAAATAT [XGTACX_site6131]	8.71 ± 0.5
ATATTGGAGCACAACACACACAAGTATATATATGGA [CACACA_site1546]	8.8 ± 0.47
AAAAAAAAAAAAATTGCATGTAAATGAAATAATAAA [TGCATGCA_site116]	8.89 ± 0.2
GTCTATTCAAAAAAGTGTACGGACATATAAACATAC [XGTACX_site6516]	9.04 ± 0.28
ATTTTTTTATAAAATTTTTATATAATTTATTATAAA [GTGCAC_negctrl_site96]	8.16 ± 0.52
CACATAAAATAAGGTGCATGCAAACGAGAAAATAAA [TGCATGCA_site75]	10.5 ± 0.11
AAAAAAAAAAAAAAAAATATATTTATGAAATAAAAA [TGCATGCA_negctrl_site262]	8.405 ± 0.078
